The full data set covers some 7,900 targets. This sample favours those with a hit. About 0.6% of all pairs of compound and target were hits.
compound: c1cn2cc(-c3ccc4cn[nH]c4c3)nc(Nc3ccc(N4CCOCC4)cc3)c2n1 [entospletinib]; experiment: log2 fold change, soluble protein after heating vs DMSO (PISA); higher = thermal stabilisation; K562 cells, 10 uM, 30 min; active = over 0.2 and 3.5 SD of the protein, either way, in both replicates (recomputed)
Method in brief: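 Quantification of soluble protein used TMTpro 16plex LC-MS/MS, with channel sums equalised. Samples were the supernatant after 21,000xg for 90 min of pooled aliquots from K562 cells (2×10^6 cells/mL) treated with 10 μM compound for 30 min, heated for 3 min over 48°C-58°C, and extracted in PBS with 0.5% NP-40 at 4°C. Values, from duplicates, describe thermal stability against control samples on a log2 fold-change scale.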

UniProt Q2TAC2, sequence (Q2TAC2 whole entry, looked up): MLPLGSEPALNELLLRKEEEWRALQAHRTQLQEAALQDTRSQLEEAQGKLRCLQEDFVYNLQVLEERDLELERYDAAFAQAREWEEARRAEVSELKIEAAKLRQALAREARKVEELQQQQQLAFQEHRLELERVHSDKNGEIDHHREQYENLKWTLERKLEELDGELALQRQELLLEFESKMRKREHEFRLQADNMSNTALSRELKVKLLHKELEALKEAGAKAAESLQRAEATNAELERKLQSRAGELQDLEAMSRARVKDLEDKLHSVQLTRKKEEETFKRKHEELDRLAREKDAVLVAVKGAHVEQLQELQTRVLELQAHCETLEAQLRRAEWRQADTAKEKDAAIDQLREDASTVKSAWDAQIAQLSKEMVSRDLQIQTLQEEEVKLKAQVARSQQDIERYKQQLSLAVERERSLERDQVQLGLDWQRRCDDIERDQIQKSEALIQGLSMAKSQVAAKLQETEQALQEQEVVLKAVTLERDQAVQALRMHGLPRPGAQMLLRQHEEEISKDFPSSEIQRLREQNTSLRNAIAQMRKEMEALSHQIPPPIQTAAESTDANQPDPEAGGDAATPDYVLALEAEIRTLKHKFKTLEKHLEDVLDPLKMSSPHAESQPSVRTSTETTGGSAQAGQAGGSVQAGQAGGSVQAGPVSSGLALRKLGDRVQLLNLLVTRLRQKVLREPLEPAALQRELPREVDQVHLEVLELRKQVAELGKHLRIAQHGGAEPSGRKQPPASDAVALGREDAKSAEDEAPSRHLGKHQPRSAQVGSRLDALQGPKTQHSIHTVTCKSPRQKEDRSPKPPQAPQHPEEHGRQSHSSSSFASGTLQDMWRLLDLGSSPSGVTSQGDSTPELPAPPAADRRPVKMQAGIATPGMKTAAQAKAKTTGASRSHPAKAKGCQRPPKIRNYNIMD
UniProt P21127, sequence (P21127 whole entry, looked up): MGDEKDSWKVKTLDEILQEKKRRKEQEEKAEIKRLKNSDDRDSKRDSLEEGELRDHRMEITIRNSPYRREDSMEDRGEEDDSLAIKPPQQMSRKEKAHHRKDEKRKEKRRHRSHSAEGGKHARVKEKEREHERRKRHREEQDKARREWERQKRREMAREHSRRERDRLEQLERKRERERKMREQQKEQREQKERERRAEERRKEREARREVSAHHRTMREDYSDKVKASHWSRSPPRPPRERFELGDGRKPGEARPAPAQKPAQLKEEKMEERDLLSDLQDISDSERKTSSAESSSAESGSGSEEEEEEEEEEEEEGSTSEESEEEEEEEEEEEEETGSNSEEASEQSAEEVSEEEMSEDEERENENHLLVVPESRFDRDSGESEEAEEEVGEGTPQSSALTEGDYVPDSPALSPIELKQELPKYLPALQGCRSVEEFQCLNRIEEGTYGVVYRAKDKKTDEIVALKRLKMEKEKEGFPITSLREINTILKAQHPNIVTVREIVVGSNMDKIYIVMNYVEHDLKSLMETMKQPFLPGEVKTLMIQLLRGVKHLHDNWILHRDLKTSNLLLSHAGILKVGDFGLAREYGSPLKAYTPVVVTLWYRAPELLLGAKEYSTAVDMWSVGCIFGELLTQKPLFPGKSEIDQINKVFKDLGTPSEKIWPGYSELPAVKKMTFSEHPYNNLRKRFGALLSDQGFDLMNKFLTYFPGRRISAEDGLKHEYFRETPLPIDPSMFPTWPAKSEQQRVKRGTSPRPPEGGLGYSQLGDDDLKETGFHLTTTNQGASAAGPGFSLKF
UniProt O76031, sequence (O76031 whole entry, looked up): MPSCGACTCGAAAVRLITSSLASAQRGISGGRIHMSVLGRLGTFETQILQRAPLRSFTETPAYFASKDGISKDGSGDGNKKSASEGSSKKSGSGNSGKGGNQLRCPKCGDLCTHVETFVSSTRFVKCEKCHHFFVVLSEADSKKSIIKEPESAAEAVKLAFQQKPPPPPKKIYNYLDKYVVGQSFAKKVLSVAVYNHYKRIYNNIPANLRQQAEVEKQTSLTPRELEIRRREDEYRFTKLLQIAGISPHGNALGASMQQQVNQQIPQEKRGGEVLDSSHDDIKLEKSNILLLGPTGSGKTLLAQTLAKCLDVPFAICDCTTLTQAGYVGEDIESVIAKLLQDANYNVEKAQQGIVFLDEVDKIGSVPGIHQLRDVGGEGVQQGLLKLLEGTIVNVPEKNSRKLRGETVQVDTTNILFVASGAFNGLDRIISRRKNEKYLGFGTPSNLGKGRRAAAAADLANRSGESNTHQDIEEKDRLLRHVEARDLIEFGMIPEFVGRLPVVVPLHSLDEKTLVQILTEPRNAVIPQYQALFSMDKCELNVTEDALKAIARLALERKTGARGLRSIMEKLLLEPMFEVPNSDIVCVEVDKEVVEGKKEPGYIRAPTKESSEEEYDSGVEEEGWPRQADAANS
UniProt Q92851, sequence (Q92851 whole entry, looked up): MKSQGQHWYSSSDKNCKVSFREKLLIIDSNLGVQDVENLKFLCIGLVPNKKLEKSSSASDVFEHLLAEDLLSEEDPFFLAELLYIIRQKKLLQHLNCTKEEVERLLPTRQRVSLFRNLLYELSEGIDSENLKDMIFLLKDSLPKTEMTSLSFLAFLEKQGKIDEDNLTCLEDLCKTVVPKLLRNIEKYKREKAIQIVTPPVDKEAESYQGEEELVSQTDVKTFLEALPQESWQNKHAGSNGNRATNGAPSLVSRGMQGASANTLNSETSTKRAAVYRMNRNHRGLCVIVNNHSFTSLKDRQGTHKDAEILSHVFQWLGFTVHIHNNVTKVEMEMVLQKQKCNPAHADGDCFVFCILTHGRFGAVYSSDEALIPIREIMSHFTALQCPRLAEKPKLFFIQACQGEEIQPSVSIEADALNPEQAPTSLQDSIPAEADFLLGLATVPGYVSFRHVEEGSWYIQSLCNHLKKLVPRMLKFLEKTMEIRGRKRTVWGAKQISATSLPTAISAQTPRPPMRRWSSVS
UniProt Q8N4Q1, sequence (Q8N4Q1 whole entry, looked up): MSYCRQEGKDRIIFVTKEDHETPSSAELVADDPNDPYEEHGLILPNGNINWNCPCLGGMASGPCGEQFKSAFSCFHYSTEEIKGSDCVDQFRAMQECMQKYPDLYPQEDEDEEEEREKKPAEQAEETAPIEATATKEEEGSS
UniProt Q96KP4, sequence (Q96KP4 whole entry, looked up): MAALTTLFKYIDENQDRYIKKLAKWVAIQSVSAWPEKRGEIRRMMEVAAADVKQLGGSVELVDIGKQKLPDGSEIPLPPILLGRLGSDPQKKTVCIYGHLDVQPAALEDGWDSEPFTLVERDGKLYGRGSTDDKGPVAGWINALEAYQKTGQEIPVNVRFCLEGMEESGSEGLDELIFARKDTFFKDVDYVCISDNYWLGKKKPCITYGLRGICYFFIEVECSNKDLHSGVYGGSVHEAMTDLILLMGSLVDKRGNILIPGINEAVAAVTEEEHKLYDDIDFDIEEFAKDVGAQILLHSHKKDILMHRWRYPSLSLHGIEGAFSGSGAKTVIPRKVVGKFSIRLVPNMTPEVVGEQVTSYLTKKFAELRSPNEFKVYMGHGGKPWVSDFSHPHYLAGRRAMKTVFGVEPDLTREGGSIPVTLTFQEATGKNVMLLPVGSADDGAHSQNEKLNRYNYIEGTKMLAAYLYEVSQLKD
UniProt Q96KA5, sequence (Q96KA5 whole entry, looked up): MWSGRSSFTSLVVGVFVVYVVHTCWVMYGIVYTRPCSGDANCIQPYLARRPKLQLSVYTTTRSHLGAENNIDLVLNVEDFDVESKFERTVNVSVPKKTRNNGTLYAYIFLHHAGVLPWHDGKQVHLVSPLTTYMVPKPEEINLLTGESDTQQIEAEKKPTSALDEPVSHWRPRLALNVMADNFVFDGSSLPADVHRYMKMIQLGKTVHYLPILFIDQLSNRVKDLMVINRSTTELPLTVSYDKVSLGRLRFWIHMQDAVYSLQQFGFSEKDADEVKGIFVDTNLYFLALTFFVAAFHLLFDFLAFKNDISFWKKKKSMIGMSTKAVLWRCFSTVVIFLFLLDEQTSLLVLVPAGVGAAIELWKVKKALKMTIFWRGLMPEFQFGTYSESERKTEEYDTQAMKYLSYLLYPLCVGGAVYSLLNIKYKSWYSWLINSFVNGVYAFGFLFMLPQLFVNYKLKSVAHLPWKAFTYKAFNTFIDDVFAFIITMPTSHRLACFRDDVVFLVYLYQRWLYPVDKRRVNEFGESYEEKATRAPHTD
UniProt Q8N684, sequence (Q8N684 whole entry, looked up): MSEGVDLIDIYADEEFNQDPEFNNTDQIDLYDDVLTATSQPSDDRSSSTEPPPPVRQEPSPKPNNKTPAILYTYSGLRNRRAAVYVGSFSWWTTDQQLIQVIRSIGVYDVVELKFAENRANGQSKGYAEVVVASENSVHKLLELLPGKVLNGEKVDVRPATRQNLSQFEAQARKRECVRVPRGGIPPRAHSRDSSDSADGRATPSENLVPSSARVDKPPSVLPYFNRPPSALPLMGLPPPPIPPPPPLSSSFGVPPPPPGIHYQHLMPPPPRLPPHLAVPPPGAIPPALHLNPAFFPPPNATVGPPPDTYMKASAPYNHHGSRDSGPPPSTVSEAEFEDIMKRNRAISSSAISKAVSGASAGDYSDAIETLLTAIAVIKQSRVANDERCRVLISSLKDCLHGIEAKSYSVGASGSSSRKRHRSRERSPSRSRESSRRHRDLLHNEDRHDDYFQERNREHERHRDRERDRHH
UniProt P11802, sequence (P11802 whole entry, looked up): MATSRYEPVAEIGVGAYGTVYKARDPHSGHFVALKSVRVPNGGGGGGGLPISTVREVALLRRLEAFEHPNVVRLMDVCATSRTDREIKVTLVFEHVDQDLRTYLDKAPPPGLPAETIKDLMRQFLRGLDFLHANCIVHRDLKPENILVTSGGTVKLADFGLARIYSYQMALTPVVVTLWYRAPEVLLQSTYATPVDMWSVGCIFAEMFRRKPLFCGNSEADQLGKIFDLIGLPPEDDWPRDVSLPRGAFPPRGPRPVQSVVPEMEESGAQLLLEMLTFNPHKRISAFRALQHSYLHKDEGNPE
UniProt Q9NRR8, sequence (Q9NRR8 whole entry, looked up): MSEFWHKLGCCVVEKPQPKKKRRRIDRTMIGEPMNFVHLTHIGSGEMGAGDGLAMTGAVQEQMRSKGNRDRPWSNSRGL
UniProt P15954, sequence (P15954 whole entry, looked up): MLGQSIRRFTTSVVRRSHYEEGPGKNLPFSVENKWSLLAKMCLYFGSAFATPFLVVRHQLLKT

log2 fold change, inactive:
CASP10 isoform 4 (UniProt Q92851) 0.06
CLUH, A0A494C0R8 0.119
CEP128 (UniProt Q6ZU80) -0.064
COPS3 isoform 2 (UniProt Q9UNS2) 0.135
CLTB (UniProt P09497) -0.025
CHCHD4 isoform 2 (UniProt Q8N4Q1) 0.036
CHERP (UniProt Q8IWX8) 0.026
CDK6 (UniProt Q00534) 0.036
CCDC57 (UniProt Q2TAC2) -0.044
CLPX (UniProt O76031) -0.002
CASP2 (UniProt P42575) -0.004
CAMK2G isoform 6 (UniProt Q13555) 0.131
CDC42BPA isoform 6 (UniProt Q5VT25) 0.112
CDK11B (UniProt P21127) 0.14
CDK5RAP3 isoform 4 (UniProt Q96JB5) -0.057
CDK9 isoform 2 (UniProt P50750) 0.012
CDK4 (UniProt P11802) -0.069
CPSF7 isoform 3 (UniProt Q8N684) -0.011
CBX1 (UniProt P83916) 0.066
CBX5 (UniProt P45973) 0.01
C19orf53 (UniProt Q9UNZ5) 0.099
CASTOR2 (UniProt A6NHX0) -0.104
CHKA (UniProt P35790) 0.021
CHEK1 (UniProt O14757) -0.057
CNDP2 (UniProt Q96KP4) 0.03
COASY isoform 2 (UniProt Q13057) -0.076
CAB39L (UniProt Q9H9S4) 0.154
CPQ (UniProt Q9Y646) 0.011
COX7C (UniProt P15954) -0.074
CLPTM1L (UniProt Q96KA5) -0.025
CDC42SE1 (UniProt Q9NRR8) 0.141
CPSF6 isoform 2 (UniProt Q16630) 0.064
CPT2 (UniProt P23786) 0.206
CA8 (UniProt P35219) 0.094
CLCN3 isoform 2 (UniProt P51790) -0.039
CDK5 (UniProt Q00535) -0.022
CLSPN (UniProt Q9HAW4) 0.057
COQ9 (UniProt O75208) -0.022
